Test results as given in the supplement of paper PMC9446081.
± gives the standard deviation of the averaged measurements.

Tests used:
Experiment in all cases: relative enzymatic activity vs untreated control (fraction); higher = less inhibition
Conditions in all cases: 100 µM; incubation time: 2 h at 37 C
DNA gyrase = tested on: DNA gyrase
Procedure: (§1)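 In vitro enzymatic inhibition assays (ProFoldin kits) for 12 purified essential E. coli enzymes or complexes, each treated with 218 active antibacterial compounds at 100 µM for 2 h at 37°C. Read-outs were fluorescence or absorbance (phosphate detection, dye binding), converted to activity via standard curves and expressed relative to untreated DMSO controls.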

DNA helicase = DNA helicase (UniProt P0ACB1)
Sequence of DNA helicase (P0ACB1 whole entry): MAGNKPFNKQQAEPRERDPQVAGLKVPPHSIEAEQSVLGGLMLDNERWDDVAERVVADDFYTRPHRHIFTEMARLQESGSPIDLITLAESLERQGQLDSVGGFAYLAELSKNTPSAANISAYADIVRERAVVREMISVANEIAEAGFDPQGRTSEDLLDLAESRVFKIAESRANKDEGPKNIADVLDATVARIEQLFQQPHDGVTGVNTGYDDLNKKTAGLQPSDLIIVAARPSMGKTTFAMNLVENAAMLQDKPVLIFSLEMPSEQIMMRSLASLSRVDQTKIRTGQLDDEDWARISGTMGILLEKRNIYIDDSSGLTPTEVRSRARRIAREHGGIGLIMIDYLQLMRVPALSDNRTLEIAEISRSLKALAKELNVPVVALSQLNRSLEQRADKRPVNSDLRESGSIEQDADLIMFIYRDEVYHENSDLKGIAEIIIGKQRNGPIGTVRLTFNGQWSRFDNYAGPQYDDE
Procedure: as §1

DNA ligase = DNA ligase (UniProt B1XA82)
Sequence of DNA ligase (B1XA82 whole entry): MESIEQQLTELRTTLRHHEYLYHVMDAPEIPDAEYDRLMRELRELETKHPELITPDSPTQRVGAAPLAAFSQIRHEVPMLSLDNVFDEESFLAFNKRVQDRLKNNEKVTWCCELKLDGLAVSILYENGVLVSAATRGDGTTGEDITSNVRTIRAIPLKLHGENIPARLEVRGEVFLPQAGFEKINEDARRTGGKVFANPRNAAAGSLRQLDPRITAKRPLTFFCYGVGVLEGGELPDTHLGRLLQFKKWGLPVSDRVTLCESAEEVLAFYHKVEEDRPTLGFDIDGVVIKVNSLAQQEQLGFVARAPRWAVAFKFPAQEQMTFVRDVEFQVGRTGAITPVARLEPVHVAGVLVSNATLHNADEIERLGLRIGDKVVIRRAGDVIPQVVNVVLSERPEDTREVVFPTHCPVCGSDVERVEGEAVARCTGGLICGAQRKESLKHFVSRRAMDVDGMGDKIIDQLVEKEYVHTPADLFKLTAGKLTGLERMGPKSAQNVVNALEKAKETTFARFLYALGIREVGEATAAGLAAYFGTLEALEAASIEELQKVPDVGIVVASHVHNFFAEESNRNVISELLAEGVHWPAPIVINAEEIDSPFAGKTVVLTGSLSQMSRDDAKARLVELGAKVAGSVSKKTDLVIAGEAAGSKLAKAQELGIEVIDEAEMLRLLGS
Procedure: as §1

DNA polymerase = DNA polymerase (UniProt P10443)
Sequence of DNA polymerase (P10443 whole entry): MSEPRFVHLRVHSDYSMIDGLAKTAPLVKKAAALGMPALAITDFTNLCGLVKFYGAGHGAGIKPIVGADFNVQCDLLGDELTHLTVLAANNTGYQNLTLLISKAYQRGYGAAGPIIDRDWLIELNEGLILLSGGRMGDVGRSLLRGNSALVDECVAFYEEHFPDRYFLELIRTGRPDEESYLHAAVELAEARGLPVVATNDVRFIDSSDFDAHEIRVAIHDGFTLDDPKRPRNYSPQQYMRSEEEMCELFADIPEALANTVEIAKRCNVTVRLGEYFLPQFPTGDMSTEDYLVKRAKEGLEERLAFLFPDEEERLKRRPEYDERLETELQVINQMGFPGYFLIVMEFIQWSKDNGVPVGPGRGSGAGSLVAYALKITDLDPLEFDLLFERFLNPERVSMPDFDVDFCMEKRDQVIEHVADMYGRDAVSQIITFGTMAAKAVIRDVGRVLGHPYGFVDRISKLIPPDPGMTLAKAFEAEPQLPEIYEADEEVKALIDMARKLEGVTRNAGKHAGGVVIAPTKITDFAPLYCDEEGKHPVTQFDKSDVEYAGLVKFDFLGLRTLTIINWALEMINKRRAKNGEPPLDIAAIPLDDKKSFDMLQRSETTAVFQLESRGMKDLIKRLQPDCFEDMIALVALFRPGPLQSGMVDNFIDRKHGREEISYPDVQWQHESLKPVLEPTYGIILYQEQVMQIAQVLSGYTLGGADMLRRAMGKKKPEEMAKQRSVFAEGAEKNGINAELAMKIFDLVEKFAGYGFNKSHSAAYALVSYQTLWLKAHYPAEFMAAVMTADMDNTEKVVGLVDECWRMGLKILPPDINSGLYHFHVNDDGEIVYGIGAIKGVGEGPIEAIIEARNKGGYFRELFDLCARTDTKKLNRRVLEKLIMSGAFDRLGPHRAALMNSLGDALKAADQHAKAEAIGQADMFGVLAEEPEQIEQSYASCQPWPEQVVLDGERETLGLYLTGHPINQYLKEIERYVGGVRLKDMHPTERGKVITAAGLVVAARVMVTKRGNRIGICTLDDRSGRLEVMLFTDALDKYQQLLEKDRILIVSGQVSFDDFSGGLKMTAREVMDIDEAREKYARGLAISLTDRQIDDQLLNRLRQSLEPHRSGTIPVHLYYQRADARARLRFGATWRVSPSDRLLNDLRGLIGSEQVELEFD
Procedure: as §1

DNA primase = DNA primase (UniProt P0ABS7)
Sequence of DNA primase (P0ABS7 whole entry): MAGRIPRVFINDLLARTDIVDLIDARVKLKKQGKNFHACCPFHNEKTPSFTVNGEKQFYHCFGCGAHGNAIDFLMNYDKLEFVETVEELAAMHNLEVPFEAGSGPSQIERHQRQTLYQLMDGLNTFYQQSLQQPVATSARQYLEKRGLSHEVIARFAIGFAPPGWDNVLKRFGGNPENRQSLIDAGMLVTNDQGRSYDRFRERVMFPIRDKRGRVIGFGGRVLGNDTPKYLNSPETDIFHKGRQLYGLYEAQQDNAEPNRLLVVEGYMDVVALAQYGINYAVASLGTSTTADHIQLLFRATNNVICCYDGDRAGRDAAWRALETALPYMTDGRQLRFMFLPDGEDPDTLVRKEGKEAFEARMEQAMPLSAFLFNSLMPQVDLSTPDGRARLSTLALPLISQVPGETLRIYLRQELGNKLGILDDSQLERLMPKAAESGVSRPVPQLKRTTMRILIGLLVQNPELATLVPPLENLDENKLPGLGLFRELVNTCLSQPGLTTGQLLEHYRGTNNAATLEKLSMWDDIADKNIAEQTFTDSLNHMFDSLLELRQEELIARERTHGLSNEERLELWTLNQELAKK
Procedure: as §1

GlmU = GlmU (UniProt A7ZTU1)
Sequence of GlmU (A7ZTU1 whole entry, looked up): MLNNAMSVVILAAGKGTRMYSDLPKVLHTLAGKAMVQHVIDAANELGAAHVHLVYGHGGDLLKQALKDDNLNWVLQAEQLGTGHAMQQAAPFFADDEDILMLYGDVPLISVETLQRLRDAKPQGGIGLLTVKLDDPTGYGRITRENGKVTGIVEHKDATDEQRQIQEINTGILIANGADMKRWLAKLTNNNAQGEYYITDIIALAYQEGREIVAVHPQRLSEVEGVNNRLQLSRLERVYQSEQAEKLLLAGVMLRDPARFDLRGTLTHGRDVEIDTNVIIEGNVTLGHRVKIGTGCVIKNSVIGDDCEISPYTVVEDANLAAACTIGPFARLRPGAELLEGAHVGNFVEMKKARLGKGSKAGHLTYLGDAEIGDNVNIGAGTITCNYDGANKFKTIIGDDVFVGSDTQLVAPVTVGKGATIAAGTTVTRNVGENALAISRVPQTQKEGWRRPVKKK
Procedure: as §1

Guanlyate kinase = Guanlyate kinase (UniProt Q0TBG1)
Sequence of Guanlyate kinase (Q0TBG1 whole entry): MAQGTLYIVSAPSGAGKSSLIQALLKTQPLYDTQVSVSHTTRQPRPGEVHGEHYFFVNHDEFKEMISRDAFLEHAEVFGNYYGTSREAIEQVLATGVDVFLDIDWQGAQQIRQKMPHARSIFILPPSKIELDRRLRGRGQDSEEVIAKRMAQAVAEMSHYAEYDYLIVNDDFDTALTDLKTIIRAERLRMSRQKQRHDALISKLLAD
Procedure: as §1

MurA = MurA (UniProt Q3YX52)
Sequence of MurA (Q3YX52 whole entry): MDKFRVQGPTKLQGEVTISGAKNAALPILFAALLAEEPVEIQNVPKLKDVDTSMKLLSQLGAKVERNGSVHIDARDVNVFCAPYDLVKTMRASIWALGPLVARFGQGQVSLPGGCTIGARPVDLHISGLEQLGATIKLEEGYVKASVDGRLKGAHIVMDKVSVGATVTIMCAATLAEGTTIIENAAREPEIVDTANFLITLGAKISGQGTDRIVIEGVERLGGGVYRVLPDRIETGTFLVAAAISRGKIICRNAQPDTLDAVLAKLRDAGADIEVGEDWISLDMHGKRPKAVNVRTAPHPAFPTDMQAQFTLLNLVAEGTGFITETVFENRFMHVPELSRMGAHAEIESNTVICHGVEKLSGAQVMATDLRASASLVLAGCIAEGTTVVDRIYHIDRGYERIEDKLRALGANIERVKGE
Procedure: as §1

MurD = molecular target: T1, MurD (UniProt P14900)
T1 sequence (whole entry): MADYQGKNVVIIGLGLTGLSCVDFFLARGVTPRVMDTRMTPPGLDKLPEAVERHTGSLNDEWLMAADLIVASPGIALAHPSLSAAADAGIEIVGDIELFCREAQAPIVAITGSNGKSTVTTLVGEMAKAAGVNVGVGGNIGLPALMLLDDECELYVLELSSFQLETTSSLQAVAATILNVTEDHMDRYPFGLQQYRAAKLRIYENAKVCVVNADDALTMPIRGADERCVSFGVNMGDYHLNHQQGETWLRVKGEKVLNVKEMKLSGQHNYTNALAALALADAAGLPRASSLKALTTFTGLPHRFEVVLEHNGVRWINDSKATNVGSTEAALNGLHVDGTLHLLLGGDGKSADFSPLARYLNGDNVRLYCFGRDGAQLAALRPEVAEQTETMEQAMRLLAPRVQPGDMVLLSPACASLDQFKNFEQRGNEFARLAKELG
Procedure: as §1

MurF = molecular target: T2, MurF (UniProt P11880)
T2 sequence (whole entry): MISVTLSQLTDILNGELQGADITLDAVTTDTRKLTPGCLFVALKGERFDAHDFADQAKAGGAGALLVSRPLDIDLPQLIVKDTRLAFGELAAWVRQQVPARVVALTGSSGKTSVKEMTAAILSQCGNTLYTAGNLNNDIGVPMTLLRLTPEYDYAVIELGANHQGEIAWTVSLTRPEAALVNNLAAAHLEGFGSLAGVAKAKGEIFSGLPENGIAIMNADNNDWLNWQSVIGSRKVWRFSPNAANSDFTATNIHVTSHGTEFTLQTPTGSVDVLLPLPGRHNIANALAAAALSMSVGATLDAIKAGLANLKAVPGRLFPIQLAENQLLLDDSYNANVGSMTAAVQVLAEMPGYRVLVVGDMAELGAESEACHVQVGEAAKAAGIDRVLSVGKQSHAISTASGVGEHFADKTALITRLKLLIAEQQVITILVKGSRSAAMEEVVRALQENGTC
Procedure: as §1

RNA polymerase = tested on: RNA polymerase
Procedure: as §1

SMILES	relative enzymatic activity (DNA gyrase)	relative enzymatic activity (DNA helicase)	relative enzymatic activity (DNA ligase)	relative enzymatic activity (DNA polymerase)	relative enzymatic activity (DNA primase)	relative enzymatic activity (GlmU)	relative enzymatic activity (Guanlyate kinase)	relative enzymatic activity (MurA)	relative enzymatic activity (MurD)	relative enzymatic activity (MurF)	relative enzymatic activity (RNA polymerase)
COC1C=COC2(C)Oc3c(C)c(O)c4c(O)c(c(C=NN5CCN(C)CC5)c(O)c4c3C2=O)NC(=O)C(C)=CC=CC(C)C(O)C(C)C(O)C(C)C(OC(C)=O)C1C (stereo not drawn)	0.468 ± 0.18	0.717 ± 0.33	0.8414 ± 0.0057	0.862 ± 0.32	0.507 ± 0.0061	0.288 ± 0.02	0.399 ± 0.0045	0.0919 ± 0.015	0.175 ± 0.081	0.464 ± 0.051	0.0875 ± 0.0034
COC(=O)N/N=C/c1ccc([N+](=O)[O-])o1	0.742 ± 0.39	0.508 ± 0.072	0.9684 ± 0.0075	0.516 ± 0.72	0.841 ± 0.017	1.02 ± 0.019	0.942 ± 0.11	0.255 ± 0.17	0.636 ± 0.45	0.961 ± 0.21	0.918 ± 0.14
COC1(NC(=O)Cc2cccs2)C(=O)N2C(C(=O)[O-])=C(COC(N)=O)CSC21.[Na+] (stereo not drawn)	1.11 ± 0.041	0.48 ± 0.015	0.855 ± 0.14	1.41 ± 0.51	0.663 ± 0.13	0.984 ± 0.011	1.08 ± 0.062	0.0814 ± 0.021	0.574 ± 0.37	1.01 ± 0.21	0.829 ± 0.017
CCOC(=O)OC(C)OC(=O)C1N2C(=O)C(NC(=O)C(N)c3ccccc3)C2SC1(C)C.Cl (stereo not drawn)	0.992 ± 0.22	0.463 ± 0.04	0.901 ± 0.089	1.09 ± 0.16	0.841 ± 0.011	1.04 ± 0.033	0.975 ± 0.026	0.82 ± 0.1	0.598 ± 0.42	0.981 ± 0.23	0.803 ± 0.031
O=c1[nH]cc(F)c(=O)[nH]1	0.73 ± 0.39	0.568 ± 0.12	0.9871 ± 0.0093	0.593 ± 0.47	0.852 ± 0.023	0.981 ± 0.051	0.86 ± 0.071	0.673 ± 0.18	0.572 ± 0.36	0.972 ± 0.2	0.688 ± 0.065
CON=C(C(=O)NC1C(=O)N2C(C(=O)[O-])=C(COC(C)=O)CSC12)c1csc(N)n1.[Na+] (stereo not drawn)	0.696 ± 0.52	0.4103 ± 0.0017	0.569 ± 0.58	1.11 ± 0.28	0.68 ± 0.16	0.914 ± 0.13	1.04 ± 0.053	0.0697 ± 0.016	0.575 ± 0.37	0.939 ± 0.19	0.608 ± 0.48
COC12C(COC(N)=O)C3=C(C(=O)C(C)=C(N)C3=O)N1CC1NC12 (stereo not drawn)	1.01 ± 0.063	0.964 ± 0.15	1.03 ± 0.025	1.31 ± 0.47	0.728 ± 0.2	1.02 ± 0.018	1.05 ± 0.032	0.264 ± 0.12	0.589 ± 0.41	1.01 ± 0.23	0.882 ± 0.01
Cc1cn([C@H]2C[C@H](N=[N+]=[N-])[C@@H](CO)O2)c(=O)[nH]c1=O	0.52 ± 0.49	0.626 ± 0.26	0.932 ± 0.15	1.04 ± 0.19	0.733 ± 0.041	0.944 ± 0.04	0.885 ± 0.024	0.712 ± 0.092	0.491 ± 0.63	0.944 ± 0.18	0.778 ± 0.13
NC[C@H]1OB(O)c2c(OCCCO)cccc21	0.84 ± 0.32	0.308 ± 0.43	0.887 ± 0.13	1.08 ± 0.082	0.8235 ± 0.0023	0.922 ± 0.11	0.991 ± 0.1	0.709 ± 0.16	0.564 ± 0.35	1.17 ± 0.024	0.871 ± 0.073
C=C1c2cccc(O)c2C(=O)[C@@H]2C(=O)[C@]3(O)C(=O)[C@@H](C(N)=O)C(=O)[C@@H](N(C)C)[C@@H]3[C@@H](O)[C@H]12	0.554 ± 0.29	0.33 ± 0.051	0.848 ± 0.095	1.04 ± 0.31	0.707 ± 0.056	1.03 ± 0.018	0.679 ± 0.018	0.0871 ± 0.016	0.638 ± 0.46	1.06 ± 0.24	0.619 ± 0.015
CC(C)(O/N=C(\C(=O)N[C@@H]1C(=O)N2C(C(=O)O)=C(C[n+]3ccccc3)CS[C@H]12)c1csc(N)n1)C(=O)O	0.662 ± 0.56	0.577 ± 0.24	0.86 ± 0.088	1.1 ± 0.22	0.791 ± 0.01	1.01 ± 0.032	0.94 ± 0.075	0.0696 ± 0.019	0.613 ± 0.43	0.935 ± 0.24	0.829 ± 0.16
CC(C)(C)CC(C)(C)c1ccc(OCCOCC[N+](C)(C)Cc2ccccc2)cc1.[Cl-]	0.0482 ± 0.068	0.0168 ± 0.00082	0.917 ± 0.17	0.4 ± 0.06	0.709 ± 0.21	0.121 ± 0.031	0.439 ± 0.06	0.0623 ± 0.0083	0.114 ± 0.033	0.193 ± 0.035	0.838 ± 0.16
NCC1OC(OC2C(N)CC(N)C(OC3OC(CO)C(O)C(N)C3O)C2O)C(N)C(O)C1O.O=S(=O)(O)O (stereo not drawn)	0.685 ± 0.063	0.381 ± 0.53	0.834 ± 0.15	0.924 ± 0.43	0.539 ± 0.052	0.956 ± 0.069	0.589 ± 0.046	0.257 ± 0.04	0.647 ± 0.44	0.958 ± 0.17	0.537 ± 0.016
CON=C(C(=O)N[C@@H]1C(=O)N2C(C(=O)O)=C(CSc3nc(=O)c(O)nn3C)CS[C@H]12)c1csc(N)n1	0.722 ± 0.42	0.448 ± 0.015	0.961 ± 0.042	1.05 ± 0.24	0.8 ± 0.022	0.861 ± 0.055	0.984 ± 0.11	0.0646 ± 0.0061	0.568 ± 0.39	0.955 ± 0.25	0.524 ± 0.35
CO/N=C(\C(=O)N[C@@H]1C(=O)N2C(C(=O)O)=C(C[n+]3ccn4ncccc43)CS[C@H]12)c1nsc(N)n1	0.675 ± 0.49	0.625 ± 0.3	0.891 ± 0.17	1.14 ± 0.26	0.77 ± 0.018	0.999 ± 0.0029	0.949 ± 0.069	0.305 ± 0.13	0.591 ± 0.38	0.909 ± 0.24	0.8278 ± 0.0046
NC[C@H]1O[C@H](O[C@H]2[C@H](O)[C@@H](O[C@H]3O[C@H](CO)[C@@H](O)[C@H](N)[C@H]3O)[C@H](N)C[C@@H]2N)[C@H](N)C[C@@H]1O	0.902 ± 0.18	0.378 ± 0.22	0.91 ± 0.034	1.19 ± 0.21	0.572 ± 0.14	1.02 ± 0.033	0.443 ± 0.1	0.747 ± 0.093	0.609 ± 0.42	0.956 ± 0.23	0.906 ± 0.048
CCC1OC(=O)C(C)C(OC2CC(C)(OC)C(O)C(C)O2)C(C)C(OC2OC(C)CC(N(C)C)C2O)C(C)(O)CC(C)CN(C)C(C)C(O)C1(C)O (stereo not drawn)	1.09 ± 0.048	0.601 ± 0.15	1.06 ± 0.2	1.11 ± 0.15	0.712 ± 0.2	1.09 ± 0.14	1.04 ± 0.034	0.766 ± 0.061	0.572 ± 0.39	0.964 ± 0.17	0.843 ± 0.027
COC1=C(N)C(=O)c2nc(-c3nc(C(=O)O)c(C)c(-c4ccc(OC)c(OC)c4O)c3N)ccc2C1=O	0.611 ± 0.34	0.19 ± 0.014	0.732 ± 0.11	1.03 ± 0.48	0.602 ± 0.05	0.789 ± 0.23	0.6758 ± 0.0058	0.072 ± 0.019	0.596 ± 0.39	1 ± 0.23	0.291 ± 0.026
